Assay results as given in PubChem BioAssay (Tox21).
Results filed as inconclusive are left out. Activity calls are given as the source filed them. Unless noted, calls follow the shape of the dose curve; as a rule, active = well fitted curve in the direction sought with a large enough effect in the repeat runs; inconclusive = weak or mixed curves; inactive = no such curve, though single readings can be large; an effect the other way counts as inactive or inconclusive.

Tests used:
[1] = qHTS assay to identify small molecule agonists of the farnesoid-X-receptor (FXR) signaling pathway - cell viability counter screen (AID 743218); also: % is scaled to controls: 0 for no effect and ±100 for the full control effect; nearly all actives have a fitted effect of over 45% in size
In short: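 In GeneBLAzer FXR-UAS-bla HEK 293T cells, compounds act for 16 h at 37 C. Cell viability is then scored in the reporter wells by CellTiter-Glo, 30 min at RT, luminescence.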

[2] = qHTS assay to identify small molecule antagonists of the farnesoid-X-receptor (FXR) signaling pathway - cell viability counter screen (AID 743221; active = well fitted cell-killing curve with a large enough effect in the repeat runs, not every such curve was filed as active; also: % is scaled to controls: 0 for no effect and ±100 for the full control effect; nearly all actives have a fitted effect of over 50% in size)
In short: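 After a 5 h settling period, FXR-bla HEK 293T cells receive compound and chenodeoxycholic acid (50 uM final) and incubate 16 h at 37 C; CellTiter-Glo luminescence, read after 30 min at room temperature, reports cell viability.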

[3] = molecular target: Vitamin D3 receptor (Homo sapiens) (UniProt P11473); assay: qHTS assay to identify small molecule antagonists of the vitamin D receptor (VDR) signaling pathway (AID 743223; active = well fitted inhibition curve with a large enough effect in the signal ratio in the repeat runs, not every such curve was filed as active; the % refers to the signal ratio; also: % is scaled to controls: 0 for no effect and ±100 for the full control effect)
Chain of Vitamin D3 receptor (Homo sapiens) (P11473 whole entry, looked up): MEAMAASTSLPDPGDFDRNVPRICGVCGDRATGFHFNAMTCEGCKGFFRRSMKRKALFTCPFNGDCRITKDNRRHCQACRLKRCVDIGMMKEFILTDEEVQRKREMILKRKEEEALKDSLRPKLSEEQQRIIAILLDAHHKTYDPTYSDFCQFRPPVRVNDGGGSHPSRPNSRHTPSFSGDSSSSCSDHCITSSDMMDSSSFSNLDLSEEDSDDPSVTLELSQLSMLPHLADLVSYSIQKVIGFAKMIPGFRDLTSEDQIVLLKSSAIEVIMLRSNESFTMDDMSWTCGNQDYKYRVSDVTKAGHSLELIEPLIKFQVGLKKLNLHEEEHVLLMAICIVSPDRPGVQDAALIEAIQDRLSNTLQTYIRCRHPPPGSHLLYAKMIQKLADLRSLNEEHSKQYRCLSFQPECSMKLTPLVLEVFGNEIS
In short: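 Reporter line VDR-bla; stimulus 1alpha,25-(OH)2 vitamin D3, 3 nM final; compound co-addition, 16 h 37C/5% CO2; LiveBLAzer B/G substrate 2 h RT; fluorescence intensity.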

[4] = qHTS assay to identify small molecule agonists of the vitamin D receptor (VDR) signaling pathway - cell viability counter screen (AID 743224); also: series mostly up to about 63 µM; % is scaled to controls: 0 for no effect and ±100 for the full control effect; nearly all actives have a fitted effect of over 50% in size
In short: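 VDR-bla cell line, quantitative HTS format; 16 h compound incubation (37C, 5% CO2); ATP-based CellTiter-Glo luminescence measured in the reporter assay wells.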

[5] = qHTS assay to identify small molecule antagonists of the vitamin D receptor (VDR) signaling pathway - cell viability counter screen (AID 743225); also: % is scaled to controls: 0 for no effect and ±100 for the full control effect; nearly all actives have a fitted effect of over 50% in size
In short: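 Parallel cytotoxicity test: VDR-UAS-bla HEK 293T, 3 nM (final) 1-alpha,25-dihydroxyvitamin D3 with test compound, 16 h, 37C. Endpoint is CellTiter-Glo luminescence in the same wells.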

[6] = qHTS assay to identify small molecule agonists of the NFkB signaling pathway - cell viability counter screen (AID 1159515; calls by dose curve; also: series mostly up to about 61 µM; % is scaled to controls: 0 for no effect and ±100 for the full control effect; nearly all actives have a fitted effect of over 55% in size)
In short: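 Viability in NFkB-bla ME-180 cells was measured by CellTiter-Glo luminescence, 30 min room temperature, in wells already treated 5 hr with compounds and read for reporter FRET.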

[7] = qHTS assay to identify small molecule antagonists of the retinoid-related orphan receptor gamma (ROR-gamma) signaling pathway - cell viability counter screen (AID 1159520); also: % is scaled to controls: 0 for no effect and ±100 for the full control effect; nearly all actives have a fitted effect of over 50% in size
In short: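 Tet-on ROR gamma CHO cells were given compounds for 2 hr, then doxycycline hyclate at 1 uM final, and incubated 16 hr at 37 C. Viability was measured as ATP content by CellTiter-Glo luminescence.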

[8] = molecular target: Nuclear receptor ROR-gamma (Homo sapiens) (UniProt P51449); assay: qHTS assay to identify small molecule antagonists of the retinoid-related orphan receptor gamma (ROR-gamma) signaling pathway (AID 1159521)
In short: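 Decreased RORE-driven luciferase luminescence indicates antagonism. Tet-on RORγ CHO cells received compound, then 1 uM final doxycycline 2 h later; signal read after 16 h incubation.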

[9] = qHTS assay to identify small molecule agonists of the AP-1 signaling pathway - cell viability counter screen (AID 1159525; calls by dose curve; also: nearly all actives have a fitted effect of over 55% in size)
In short: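 AP-1-bla ME-180 cells in Opti-MEM with 0.5% dialyzed FBS, compound exposure 5 h at 37 C in 15-point titration. Viability read in the same wells as ATP content by CellTiter-Glo luminescence, normalised to tetra-n-octylammonium bromide and DMSO controls.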

[10] = qHTS assay to identify small molecule agonists of the AP-1 signaling pathway (AID 1159526; calls by dose curve; also: % is scaled to controls: 0 for no effect and ±100 for the full control effect)
[11] = qHTS assay to identify small molecule agonists of the peroxisome proliferator-activated receptor delta (PPARd) signaling pathway - cell viability counter screen (AID 743211); also: % is scaled to controls: 0 for no effect and ±100 for the full control effect; nearly all actives have a fitted effect of over 55% in size
In short: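 qHTS cell viability: PPARd-bla HEK293H; 17 h cpd, 37C; CellTiter-Glo, luminescence at 30 min RT.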

[12] = qHTS assay to identify small molecule antagonists of the peroxisome proliferator-activated receptor delta (PPARd) signaling pathway - cell viability counter screen (AID 743213)
In short: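 Agonist-stimulated (L165041, 300 nM final) HEK293H PPARd UAS-bla cells are exposed to compounds for 17 h at 37 C, and ATP-based luminescence (CellTiter-Glo) from the same wells reports cytotoxicity.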

[13] = molecular target: Vitamin D3 receptor (Homo sapiens) (UniProt P11473); assay: qHTS assay to identify small molecule agonists of the vitamin D receptor (VDR) signaling pathway (AID 743222; calls by dose curve; also: % is scaled to controls: 0 for no effect and ±100 for the full control effect)
In short: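 Agonist activity measured in VDR-bla reporter cells. Exposure 16 h, 37C, 5% CO2; detection by B/G FRET substrate, 2 h RT.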

[14] = qHTS assay to identify small molecule agonists of the endoplasmic reticulum stress response signaling pathway - cell viability counter screen (AID 1159517; calls by dose curve)
In short: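 Counter-screen wells were identical to the reporter wells. Cells were plated at 1,500 per well and dosed for 5 hr, then read for luminescence 30 min after CellTiter-Glo addition.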

[15] = molecular target: Peroxisome proliferator-activated receptor delta (Homo sapiens) (UniProt Q03181); assay: qHTS assay to identify small molecule agonists of the peroxisome proliferator-activated receptor delta (PPARd) signaling pathway (AID 743212; calls by dose curve; also: % is scaled to controls: 0 for no effect and ±100 for the full control effect)
Chain of Peroxisome proliferator-activated receptor delta (Homo sapiens) (Q03181 whole entry, looked up): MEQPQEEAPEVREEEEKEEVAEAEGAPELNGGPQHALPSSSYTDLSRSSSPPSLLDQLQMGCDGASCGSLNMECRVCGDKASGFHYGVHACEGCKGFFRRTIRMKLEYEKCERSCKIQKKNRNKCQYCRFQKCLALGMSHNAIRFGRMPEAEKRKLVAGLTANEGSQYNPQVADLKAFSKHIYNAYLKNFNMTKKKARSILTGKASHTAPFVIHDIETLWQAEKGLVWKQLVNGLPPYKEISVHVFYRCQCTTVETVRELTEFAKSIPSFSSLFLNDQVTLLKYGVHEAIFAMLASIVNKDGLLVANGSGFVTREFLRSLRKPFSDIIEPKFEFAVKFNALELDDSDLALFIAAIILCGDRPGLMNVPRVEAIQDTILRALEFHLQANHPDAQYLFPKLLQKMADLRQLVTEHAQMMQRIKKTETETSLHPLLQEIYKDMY
In short: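 Quantitative high-throughput agonist screen in a HEK293H beta-lactamase reporter line under UAS control. Compounds in DMSO, at 37 C. Fluorescence read after 2 h with FRET substrate at room temperature.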

[16] = molecular target: Peroxisome proliferator-activated receptor delta (Homo sapiens) (UniProt Q03181); assay: qHTS assay to identify small molecule antagonists of the peroxisome proliferator-activated receptor delta (PPARd) signaling pathway (AID 743215; active = well fitted inhibition curve with a large enough effect in the signal ratio in the repeat runs, not every such curve was filed as active; the % refers to the signal ratio)
In short: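 Antagonist-mode beta-lactamase reporter screen: HEK293H cells with UAS-bla under PPARd control, stimulated by 300 nM L165041 (final) alongside test compound for 17 h at 37 C, then FRET fluorescence after 2 h substrate incubation.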

[17] = molecular target: Bile acid receptor (Homo sapiens) (UniProt Q96RI1); assay: qHTS assay to identify small molecule antagonists of the farnesoid-X-receptor (FXR) signaling pathway (AID 743217; active = well fitted inhibition curve with a large enough effect in the signal ratio in the repeat runs, not every such curve was filed as active; the % refers to the signal ratio; also: % is scaled to controls: 0 for no effect and ±100 for the full control effect)
Chain of Bile acid receptor (Homo sapiens) (Q96RI1 whole entry, looked up): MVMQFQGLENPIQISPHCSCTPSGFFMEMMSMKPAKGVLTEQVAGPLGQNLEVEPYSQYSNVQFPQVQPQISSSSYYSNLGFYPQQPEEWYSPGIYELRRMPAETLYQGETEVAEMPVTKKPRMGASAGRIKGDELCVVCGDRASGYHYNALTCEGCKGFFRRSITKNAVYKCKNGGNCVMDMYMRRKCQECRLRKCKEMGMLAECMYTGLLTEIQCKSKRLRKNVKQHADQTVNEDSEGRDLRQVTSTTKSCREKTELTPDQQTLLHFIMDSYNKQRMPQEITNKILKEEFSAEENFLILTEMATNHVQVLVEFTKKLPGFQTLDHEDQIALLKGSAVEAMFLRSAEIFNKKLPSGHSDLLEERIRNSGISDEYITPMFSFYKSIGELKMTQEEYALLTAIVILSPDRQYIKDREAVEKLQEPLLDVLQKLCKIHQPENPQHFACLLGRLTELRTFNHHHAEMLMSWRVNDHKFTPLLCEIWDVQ
In short: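 Beta-lactamase reporter under UAS control in HEK 293T cells; compound exposure 16 h at 37 °C in the presence of chenodeoxycholic acid (50 uM final); signal from B/G FRET substrate after 2 h at room temperature.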

[18] = molecular target: Bile acid receptor (Homo sapiens) (UniProt Q96RI1); assay: qHTS assay to identify small molecule agonists of the farnesoid-X-receptor (FXR) signaling pathway (AID 743220; active = well fitted activation curve with a large enough effect in the signal ratio in the repeat runs, not every such curve was filed as active; the % refers to the signal ratio; also: % is scaled to controls: 0 for no effect and ±100 for the full control effect)
In short: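 Beta-lactamase reporter under UAS control in GeneBLAzer FXR HEK 293T cells (5000/well) measured with LiveBLAzer FRET substrate after 2 h at room temperature. Compound exposure lasted 16 h at 37C.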

[19] = qHTS assay to identify small molecule agonists of the endoplasmic reticulum stress response signaling pathway (AID 1159516; active = well fitted activation curve with a large enough effect in the signal ratio in the repeat runs, not every such curve was filed as active; the % refers to the signal ratio; also: % is scaled to controls: 0 for no effect and ±100 for the full control effect)
In short: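 ER stress element reporter (bla) in HeLa. 1,500 cells/well, overnight attachment; 5 hr compound; 2 hr RT substrate; dual-emission fluorescence.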

CC(C)C1CCC(C(=O)N[C@H](Cc2ccccc2)C(=O)O)CC1 (some centres not stated)
inactive: Potency [1] | Potency [2] | outcome [3] | Potency [4] | Potency [5] | Potency [6] | Potency [7] | Potency [8] | Potency [9] | outcome [10]

O=C(O)c1cccc(C[C@@H]2COc3ccc(OCc4nc5cc(F)ccc5s4)cc3[C@@H]2O)c1
inactive: Potency [11] | Potency [12] | Potency [1] | Potency [2] | outcome [13] | outcome [3] | Potency [4] | Potency [5] | Potency [6] | Potency [14] | Potency [7] | Potency [8] | outcome [10]

c1ccc2sc(SSc3nc4ccccc4s3)nc2c1
inactive: outcome [15] | Potency [12] | Potency [16] | outcome [17] | Potency [1] | Potency [18] | Potency [2] | outcome [13] | outcome [3] | Potency [4] | Potency [5] | Potency [6] | Potency [19] | activity, negative = cytotoxicity [7] -8.11% [at 19 µM] | activity change, negative = inhibition [8] 7.93% [at 19 µM] | activation [10] 15.6% [at 15.8 µM]

CCCCOC(=O)CCCCC(=O)OCCCC
inactive: Potency [11] | outcome [15] | Potency [12] | Potency [16] | Potency [1] | Potency [2] | outcome [13] | outcome [3] | Potency [4] | Potency [5] | Potency [6] | Potency [14] | Potency [7] | Potency [8] | Potency [9] | outcome [10]

CCC(Cl)CC(Cl)C(Cl)C(Cl)C(Cl)C(C)Cl (configuration not stated)
inactive: activity change, negative = cytotoxicity [11] -18.5% [at 13.2 µM] | activation [15] -9.79% [at 13.2 µM] | ratio activity, negative = inhibition [16] -24% [at 13.7 µM] | activity change, negative = cytotoxicity [2] -0.0192% [at 13.2 µM] | activity change, negative = cytotoxicity [4] -2.44% [at 13.2 µM] | viability change, negative = cytotoxic [5] 6.69% [at 15.1 µM] | activity, negative = cytotoxic [6] 0.94% [at 15.1 µM] | activation [19] -4.87% [at 15.1 µM] | activity, negative = cytotoxicity [7] 0.516% [at 19 µM] | activity change, negative = inhibition [8] 79.2% [at 19 µM] | viability change, negative = cytotoxic [9] -14.2% [at 15.8 µM] | activation [10] 9.95% [at 15.8 µM]

Nc1ccc(NC(=O)c2ccc(N)cc2)cc1
inactive: Potency [11] | outcome [15] | Potency [12] | Potency [16] | Potency [1] | Potency [2] | Potency [4] | Potency [6] | Potency [7] | Potency [8] | Potency [9] | outcome [10]

O=C(O)c1cccc(Oc2ccccc2)c1
inactive: Potency [11] | Potency [12] | Potency [16] | Potency [1] | Potency [2] | outcome [3] | Potency [4] | Potency [5] | Potency [6] | Potency [19] | Potency [7] | Potency [8] | Potency [9] | outcome [10]

O=CNNC=O
inactive: outcome [15] | Potency [12] | Potency [16] | Potency [1] | Potency [2] | outcome [13] | outcome [3] | Potency [4] | Potency [5] | Potency [6] | Potency [7] | Potency [8] | Potency [9] | outcome [10]

CC(C)(C)NCC(O)COc1cccc2c1C[C@H](O)[C@H](O)C2 (some centres not stated)
inactive: Potency [11] | Potency [1] | Potency [2] | Potency [5] | Potency [6] | Potency [14] | Potency [7] | Potency [8] | Potency [9] | outcome [10]
